We go through seven molecules from PubChem BioAssay (NCI).

Compounds without any hit were thinned out: in the full panel of roughly 83,000, 20% have a hit.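 Negative percent growth values reflect cell death: -40 means 40% of the cells present at the start died, and -100 means all died.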 Values without a mark were called inactive. Activity calls are given as the source filed them. Rule for the calls: active = growth percent below 10; inactive = the rest.

Among the test systems are HCT-15 colon; HT29 colon; SNB-75 CNS; SNB-19 CNS; U251 CNS; PC-3 prostate; SK-MEL-5 melanoma; UACC-62 melanoma; LOX IMVI melanoma; SK-MEL-28 melanoma; SK-MEL-2 melanoma; EKVX NSCLC; SN12C renal; UO-31 renal; TK-10 renal; ACHN renal; CAKI-1 renal; A498 renal; CCRF-CEM leukemia; MOLT-4 leukemia.
Assay in all cases: NCI-60 one-dose screen, 48 h (100 = growth as untreated, 0 = no growth, -100 = all killed)
Holding throughout (settings): 10 µM unless noted

Turning to `COc1cc(/C=C/C(=O)c2cc(OC)c(OC)c(OC)c2)ccc1Oc1nc2c(c(=O)n(C)c(=O)n2C)n1C`, the growth in the assay on HCT-15 colon is 0.728% (active); with HT29 colon, -51.1% (active); in the assay with SNB-75 CNS it was 31%; in the assay with SNB-19 CNS it was 18.7%; with U251 CNS it was -81.9% (active); in the assay on PC-3 prostate it was 7.57% (active). Also, the growth was 28.9% in the assay with SK-MEL-5 melanoma; -74.1% (active) with UACC-62 melanoma; -81.1% (active) with LOX IMVI melanoma; -45.3% (active) in the assay with SK-MEL-28 melanoma; 76.3% in the assay on SK-MEL-2 melanoma; 1.98% (active) in the assay on EKVX NSCLC. Besides, the growth was 11.6% in the assay on SN12C renal; -92.1% (active) with UO-31 renal; -8.16% (active) in the assay with TK-10 renal; -21.9% (active) with ACHN renal; -47.2% (active) in the assay on CAKI-1 renal; 29.4% in the assay with A498 renal. Also, the results for the growth with CCRF-CEM leukemia and in the assay with MOLT-4 leukemia were 5.81% (active) and 2.13% (active), respectively.

For `C=C1CC[C@@H]2C(C)(C)[C@H](O)CC[C@@]2(C)[C@@H]1COc1ccc2ccc(=O)oc2c1`, the growth with HCT-15 colon was 56.2%; in the assay on HT29 colon it was 84.1%; in the assay on SNB-75 CNS, 98.5%; with SNB-19 CNS it was 86.2%; in the assay on U251 CNS, 83.1%; in the assay on PC-3 prostate it was 25.2%. Besides, the growth with SK-MEL-5 melanoma was 19.1%; in the assay on UACC-62 melanoma it was 24.5%; in the assay on LOX IMVI melanoma, 36.5%; in the assay with SK-MEL-28 melanoma, 73.6%; in the assay on SK-MEL-2 melanoma, 63.8%; in the assay on EKVX NSCLC it was 57.8%. For the same molecule, the growth in the assay on SN12C renal was 67.3%; in the assay on UO-31 renal, -3.4% (active); in the assay with TK-10 renal, 96.3%; in the assay on ACHN renal, 49%; with CAKI-1 renal it was 39.6%; in the assay on A498 renal, 64.5%. Also, the growth with CCRF-CEM leukemia is 26.2%; in the assay on MOLT-4 leukemia, 31.6%.

Consider `CN(C)CCn1c(=O)c2ccccc2n2nc3ccccc3c12`, for which the growth is 84.1% in the assay on HCT-15 colon; 78.9% in the assay with HT29 colon; 93.5% in the assay on SNB-75 CNS; 78.1% with SNB-19 CNS; 88.8% in the assay on U251 CNS; 99.3% in the assay with PC-3 prostate. In addition, the growth in the assay on SK-MEL-5 melanoma is 87.2%; with UACC-62 melanoma, 72.7%; in the assay on LOX IMVI melanoma, 56.4%; in the assay with SK-MEL-28 melanoma it was 116%; in the assay on SK-MEL-2 melanoma, 128%; in the assay with EKVX NSCLC it was 94.1%. Besides, the growth in the assay on SN12C renal was 69.9%; in the assay with UO-31 renal it was 52.9%; in the assay on TK-10 renal it was 97.9%; with ACHN renal, 46.6%; with CAKI-1 renal, 77.6%; with A498 renal, 9.6% (active). Further, the figures for the growth with CCRF-CEM leukemia and with MOLT-4 leukemia were 81.8% and 29.9%, respectively.

For `CC(C)=CC(=O)N[C@H]1CC[C@]2(C)C3CC[C@]4(C)C(C(C)N(C)C)=CCC4C3CCC2[C@H]1O` (stereo not given in full), the growth with HCT-15 colon is -36.5% (active); in the assay with HT29 colon, 2.01% (active); with SNB-75 CNS it was 65%; in the assay with SNB-19 CNS, 100%; with U251 CNS it was 51.5%; in the assay with PC-3 prostate, 37.7%. Further, the growth with SK-MEL-5 melanoma was -76.1% (active); in the assay with UACC-62 melanoma, -25.1% (active); with LOX IMVI melanoma, -59.1% (active); in the assay with SK-MEL-28 melanoma it was -72.5% (active); in the assay with SK-MEL-2 melanoma it was 106%; in the assay with EKVX NSCLC, 57.7%. The growth in the assay on SN12C renal is 70.1%; in the assay on UO-31 renal it was -48% (active); with TK-10 renal, 85.7%; in the assay with ACHN renal it was 58.6%; with CAKI-1 renal, 79.4%; in the assay with A498 renal, 66.1%. In addition, the growth in the assay with CCRF-CEM leukemia was 13.4%; in the assay with MOLT-4 leukemia, 48.1%.

As to `O=S(=O)(Nc1ccc2ccccc2c1)c1ccc(-c2cnc(C3CC3)o2)cc1`, the growth in the assay on HCT-15 colon was 31.5%; in the assay on HT29 colon, 14.8%; in the assay on SNB-75 CNS, -1.76% (active); in the assay with SNB-19 CNS, 35.8%; in the assay with U251 CNS, 23.6%; in the assay with PC-3 prostate it was 23.4%. The growth was 28.2% with SK-MEL-5 melanoma; 32.1% in the assay with UACC-62 melanoma; 56.9% in the assay with LOX IMVI melanoma; 64.9% in the assay with SK-MEL-28 melanoma; 40.2% with SK-MEL-2 melanoma; 41.9% in the assay with EKVX NSCLC. The growth with SN12C renal is 44.9%; with UO-31 renal, 42.5%; in the assay on TK-10 renal, 61.9%; in the assay with ACHN renal, 36.2%; with CAKI-1 renal it was 28.9%; with A498 renal it was 3.93% (active). Also, the growth was 10.7% with CCRF-CEM leukemia and 20.2% with MOLT-4 leukemia.

Regarding `COc1ccc(/C=C/C(c2cc(OC)c(OC)c(OC)c2)n2cncn2)cc1O` (stereo not given), the growth was 16.5% in the assay with HCT-15 colon; 41% in the assay on HT29 colon; 41% in the assay on SNB-75 CNS; 34.2% in the assay on SNB-19 CNS; 20.7% in the assay on U251 CNS; 23.5% with PC-3 prostate. The growth in the assay with SK-MEL-5 melanoma is 23.9%; with UACC-62 melanoma, 37.5%; in the assay on LOX IMVI melanoma it was 50.9%; in the assay on SK-MEL-28 melanoma it was 59.1%; in the assay on SK-MEL-2 melanoma, 18.2%; in the assay on EKVX NSCLC, 59.4%. The growth in the assay with SN12C renal is 49.6%; in the assay on UO-31 renal, 54.2%; in the assay on TK-10 renal it was 41.2%; in the assay on ACHN renal, 63.1%; with CAKI-1 renal it was 34.5%; in the assay with A498 renal it was 19.8%. The growth in the assay on CCRF-CEM leukemia is 6.31% (active); with MOLT-4 leukemia, 21.8%.

Consider `O=S(=O)(N=C1C(Cl)=C(Cl)C(=NS(=O)(=O)c2ccccc2)C(Cl)=C1Cl)c1ccccc1`, for which the growth with HCT-15 colon is 7.28% (active); in the assay with HT29 colon, 14%; in the assay on SNB-75 CNS, 132%; in the assay on SNB-19 CNS, 95.9%; in the assay on U251 CNS, 59.8%; with PC-3 prostate, 121%. The growth in the assay with SK-MEL-5 melanoma was 87%; in the assay with UACC-62 melanoma, 67.1%; in the assay with LOX IMVI melanoma, 54.6%; with SK-MEL-28 melanoma it was 89.5%; in the assay with SK-MEL-2 melanoma, 14%; in the assay on EKVX NSCLC, 107%. Further, the growth in the assay with SN12C renal is 87.6%; in the assay with UO-31 renal, 89.5%; in the assay with TK-10 renal, 95.3%; in the assay on ACHN renal, -22.5% (active); in the assay on CAKI-1 renal, 5% (active); with A498 renal, 96.8%. Moreover, the growth was 73.6% in the assay with CCRF-CEM leukemia and 55% in the assay on MOLT-4 leukemia.
